Reference: paper PMC5913336, “True equilibrium measurement of transcription factor-DNA binding affinities using automated polarization microscopy”
pKd: −log10 of the molar value.

What follows are sequences tested against T1, Optix (Drosophila melanogaster, UniProt Q95RW8 139-229) (assay: FP; 33 mM phosphate pH 7.0, 90 mM NaCl, 0.01% Tween 20, 0.1 mM DTT, 0.5% agarose; room temperature). Conditions: tags: N-GST (pGEX-6P-1, kept); dsDNA, one strand shown.
T1 sequence: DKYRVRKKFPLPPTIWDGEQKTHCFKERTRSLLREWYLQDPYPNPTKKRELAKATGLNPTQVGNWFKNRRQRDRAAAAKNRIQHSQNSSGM

Sequence | binding signal | pKd
AGAGTGATAGAT | 16.1 Kd / Kd of best base at the position | –
AGAGTGATGGCT | 127 Kd / Kd of best base at the position | –
AGAGTGATAGCC | 4.04 Kd / Kd of best base at the position | –
AGAGTGATACCT | 2.57 Kd / Kd of best base at the position | –
AGAGTGATAGCT | – | ~8.30
AAAGTGATAGCT | 1.14 Kd / Kd of best base at the position | –
AGAGCGATAGCT | 6.46 Kd / Kd of best base at the position | –
AGAGTGATAGCA | 5.73 Kd / Kd of best base at the position | –
AGTGTGATAGCT | 6.5 Kd / Kd of best base at the position | –
AGAGTCATAGCT | 51.6 Kd / Kd of best base at the position | –
AGAGTGATTGCT | 49 Kd / Kd of best base at the position | –
AGACTGATAGCT | 1.06 Kd / Kd of best base at the position | –
AGAGTGGTAGCT | 39.7 Kd / Kd of best base at the position | –
AGAGAGATAGCT | 9.88 Kd / Kd of best base at the position | –
ATAGTGATAGCT | 1.01 Kd / Kd of best base at the position | –
AGATTGATAGCT | 6.38 Kd / Kd of best base at the position | –
TGAGTGATAGCT | 4.48 Kd / Kd of best base at the position | –

Sequence | binding signal | pKd
AGAGGGATAGCT | 8.18 Kd / Kd of best base at the position | –
AGAGTGATCGCT | 9.37 Kd / Kd of best base at the position | –
AGAATGATAGCT | 6.11 Kd / Kd of best base at the position | –
AGAGTTATAGCT | 25 Kd / Kd of best base at the position | –
ACAGTGATAGCT | 3.68 Kd / Kd of best base at the position | –
AGAGTAATAGCT | 23.7 Kd / Kd of best base at the position | –
AGAGTGATAGCG | 7.84 Kd / Kd of best base at the position | –
AGAGTGATAGGT | 4.85 Kd / Kd of best base at the position | –
AGGGTGATAGCT | 5.49 Kd / Kd of best base at the position | –
AGAGTGCTAGCT | 95.1 Kd / Kd of best base at the position | –
AGAGTGACAGCT | 185 Kd / Kd of best base at the position | –
AGAGTGTTAGCT | 34.8 Kd / Kd of best base at the position | –
GGAGTGATAGCT | 2.35 Kd / Kd of best base at the position | –
AGAGTGAGAGCT | 35.9 Kd / Kd of best base at the position | –
CGAGTGATAGCT | 5.01 Kd / Kd of best base at the position | –
AGAGTGATAACT | 12.1 Kd / Kd of best base at the position | –
